Data on two compounds can be found in PubChem BioAssay (NCATS).

For assay [1], the target named is Cytochrome P450 1A2 (Homo sapiens) (UniProt P05177). As to the kind of experiment: p450-cyp1a2 (AID 410; calls by dose curve; also: potency is read from the fitted curve at half-maximal effect). The procedure, abridged: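 Inhibition was calculated relative to 57 uM furafylline (full inhibition). The reaction used human CYP1A2 at 20nM with Luciferin-ME at its Km, 100uM, driven by an NADPH-regenerating system for 60 min at room temperature.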
For assay [2], the target named is Mitogen-activated protein kinase 10 (Mus musculus) (UniProt Q61831). As to the kind of experiment: JNK3 AlphaScreen Assay (AID 530; active = well fitted curve in either direction with a large enough effect, not every such curve was filed as active;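 also: kinase came from lysate of stimulated human HepG2 cells; signal reports phosphorylation of biotinylated GST-cJun 1-79 at Ser73 with 10 µM ATP; series mostly up to about 57 µM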). The procedure, abridged:
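qHTS format: compounds tested as titrations against IL-1beta/TNF-alpha-activated HepG2 lysate JNK3 with biotin-GST-cJun substrate and 10 uM ATP at room temperature. Loss of anti-phospho-cJun AlphaScreen signal indicates inhibition.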

Assay [3] has as its target Cytochrome P450 3A4 (Homo sapiens) (UniProt P08684). As to the kind of experiment: qHTS Assay for Activators of Cytochrome P450 3A4 (AID 885). Also: nearly all actives have a fitted effect of over 65% in size. The method in brief:
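20nM CYP3A4 + 25uM Luciferin-PPXE (=KM), 200mM KPO4; cpd 10 min RT; NADPH regen, 60 min RT; stop w/ detection buffer, 20 min; luminescence. Normalized to 57 uM ketoconazole.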
In general terms: qHTS replaces the single test concentration by a dilution series.

In assay [4] the target is Cytochrome P450 2C19 (Homo sapiens) (UniProt P33261). The assay can be described thus: qHTS Assay for Inhibitors and Substrates of Cytochrome P450 2C19 (AID 899). Also: potency is read from the fitted curve at half-maximal effect; nearly all actives have a fitted effect of over 60% in size. The method in brief: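 Luminescent read-out of luciferin formed from Luciferin-H EGE (10uM, equal to KM). Enzyme 5nM in 50mM KPO4; compound added, 10 min at 37C, then NADPH regenerating system for 60 min at 37C. Full inhibition defined by 57uM ketoconazole.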

Assay [5] has as its target Cytochrome P450 3A4 (Homo sapiens) (UniProt P08684). The assay can be described thus: qHTS Assay for Inhibitors and Substrates of Cytochrome P450 3A4 (AID 884). Also: potency is read from the fitted curve at half-maximal effect; nearly all actives have a fitted effect of over 50% in size. The procedure, abridged: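 20 nM human CYP3A4 with 25 uM Luciferin-PPXE (at KM) in 200 mM KPO4, preincubated 10 min with compound; NADPH regeneration started a 60 min RT reaction. Luciferin detected by luminescence, normalized to 57 uM ketoconazole as full inhibition.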

Molecules are shown by their SMILES. Results filed as inconclusive are left out. Calls of active or inactive are those of the source. Unless noted, calls follow the shape of the dose curve; as a rule, active = well fitted curve in the direction sought with a large enough effect; inconclusive = small, poorly fitted or top-dose-only effect, or another doubt; inactive = no such curve, though single readings can be large; an effect the other way counts as inactive or inconclusive.

Sequence of Cytochrome P450 3A4 (Homo sapiens) (P08684 whole entry, looked up): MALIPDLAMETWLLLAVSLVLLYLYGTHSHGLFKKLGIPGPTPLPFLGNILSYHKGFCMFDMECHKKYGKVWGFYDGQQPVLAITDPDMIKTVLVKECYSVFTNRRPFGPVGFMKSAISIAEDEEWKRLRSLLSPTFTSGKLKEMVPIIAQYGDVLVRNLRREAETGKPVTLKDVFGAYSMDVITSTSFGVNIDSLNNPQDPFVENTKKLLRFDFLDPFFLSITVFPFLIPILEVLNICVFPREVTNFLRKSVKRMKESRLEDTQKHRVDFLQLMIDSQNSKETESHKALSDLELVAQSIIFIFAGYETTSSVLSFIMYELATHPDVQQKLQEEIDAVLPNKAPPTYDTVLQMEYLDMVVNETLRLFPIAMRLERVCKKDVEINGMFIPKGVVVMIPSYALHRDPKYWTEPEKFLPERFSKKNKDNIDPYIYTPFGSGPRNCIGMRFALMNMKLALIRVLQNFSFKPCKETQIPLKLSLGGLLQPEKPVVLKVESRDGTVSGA
Sequence of Cytochrome P450 1A2 (Homo sapiens) (P05177 whole entry, looked up): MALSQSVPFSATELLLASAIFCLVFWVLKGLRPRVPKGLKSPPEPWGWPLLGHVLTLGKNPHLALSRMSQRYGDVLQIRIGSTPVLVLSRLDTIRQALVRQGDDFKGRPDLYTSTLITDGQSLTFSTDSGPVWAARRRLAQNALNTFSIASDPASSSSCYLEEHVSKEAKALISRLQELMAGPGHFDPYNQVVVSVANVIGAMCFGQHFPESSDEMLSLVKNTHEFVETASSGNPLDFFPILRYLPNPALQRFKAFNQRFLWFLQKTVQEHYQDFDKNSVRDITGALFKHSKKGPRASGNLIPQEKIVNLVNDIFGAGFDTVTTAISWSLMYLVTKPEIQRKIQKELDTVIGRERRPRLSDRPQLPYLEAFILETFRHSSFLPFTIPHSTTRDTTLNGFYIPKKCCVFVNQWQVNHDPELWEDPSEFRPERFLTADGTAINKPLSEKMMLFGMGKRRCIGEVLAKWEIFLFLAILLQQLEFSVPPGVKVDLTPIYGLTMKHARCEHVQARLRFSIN
Sequence of Cytochrome P450 2C19 (Homo sapiens) (P33261 whole entry, looked up): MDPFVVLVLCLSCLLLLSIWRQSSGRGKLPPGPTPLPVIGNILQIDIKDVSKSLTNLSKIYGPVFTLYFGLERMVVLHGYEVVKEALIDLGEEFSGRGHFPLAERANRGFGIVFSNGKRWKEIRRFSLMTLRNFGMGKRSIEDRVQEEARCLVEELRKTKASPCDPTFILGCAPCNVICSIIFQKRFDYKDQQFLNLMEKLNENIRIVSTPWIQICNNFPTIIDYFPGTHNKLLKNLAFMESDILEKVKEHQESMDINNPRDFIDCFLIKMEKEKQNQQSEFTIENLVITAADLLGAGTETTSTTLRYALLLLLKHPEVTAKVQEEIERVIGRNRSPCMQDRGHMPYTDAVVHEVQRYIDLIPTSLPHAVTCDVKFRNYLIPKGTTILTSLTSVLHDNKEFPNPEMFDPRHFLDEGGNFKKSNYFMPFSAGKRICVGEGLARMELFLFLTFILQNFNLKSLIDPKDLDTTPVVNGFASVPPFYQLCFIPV

With `COC(=O)c1ccc(C(NC(=O)c2ccccc2)[C@]2(C)C[C@H]2C2CCCCC2)cc1` (stereo partly drawn), the Potency entry in assay [1], in assay [2] and in assay [3] was “inactive” throughout. Also, in assay [4], the Potency is 2.51 µM (active).
Take `CCC/C=C(\CCC)C(NS(=O)(=O)c1ccccc1)c1ccc(C(F)(F)F)cc1` (stereo not drawn): the Potency was 12.6 µM (active) in assay [1], 6.31 µM (active) in assay [5] and 7.94 µM (active) in assay [4]. Further, in assay [3], the Potency result was “inactive”.
